# TDP1 cell CPT – DT40-hTDP1 cell growth loss with CPT; AID 686979; chicken DT40 Tdp1-/-;hTDP1 cells + 20 nM CPT, ATP luminescence, 48 h; Potency, µM (series often up to 46.2 µM), for the others: at the highest dose activity change, negative = growth inhibition, hits mostly inhibitors; 420,000 compounds, 12% hits; also: potency is read from the fitted curve at half-maximal effect; % is scaled to controls: 0 for no effect and ±100 for the full control effect; nearly all actives have a fitted effect of over 55% in size
#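 Chicken DT40 Tdp1-/- cells complemented with human TDP1, 400 cells/well, exposed to compounds plus 20 nM camptothecin for at least 48 h at 37 C; viability read as ATP content by CellTiter-Glo luminescence.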
# BCR signal inh – inhibitors of chronic active B-cell receptor signaling; ABC-DLBCL IkBa-CBG/CBR reporter, luminescence ratio, 4 h; Potency, µM (top dose mostly 46.1 µM), without a hit: at the top dose activity change, negative = inhibition, actives largely listed as inhibitors; 340,000 compounds, 0.05% hits; AID 493014; active = well fitted inhibition curve with a large enough effect in the signal ratio, with a control signal flat, not every such curve was filed as active; inconclusive = small, poorly fitted or top-dose-only effect, or effect the other way, or a change in a side signal; the % refers to the signal ratio;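 also: potency is read from the fitted curve at half-maximal effect; plate controls were basal doxycycline-induced cells for no effect and cells given 10 µM MG132 for full effect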
#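 Doxycycline induced both beetle luciferases in TMD8 lymphoma cells; IKK-driven degradation limits the IkappaBalpha-fused green signal, while red luminescence normalises for cell number and nonspecific effects. Compounds tested up to 46 uM, 4 hrs.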
# DT40 TDP1 no CPT – qHTS for Inhibitors of human tyrosyl-DNA phosphodiesterase 1 (TDP1): qHTS in cells in absence of CPT. 420,000 compounds, 15% hits. Potency, µM (titrated, usually from 46.2 µM), for the others: top-dose activity change, negative = growth inhibition, usual class: inhibitors. DT40 Tdp1-/- hTDP1 cells, no CPT, ATP luminescence, 48 h; also: potency is read from the fitted curve at half-maximal effect; % is scaled to controls: 0 for no effect and ±100 for the full control effect; nearly all actives have a fitted effect of over 55% in size
#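 Camptothecin absent (DMSO only). Human TDP1-complemented DT40 knockout cells, 400 cells/well, 37 °C for minimum 48 hr; ATP measured via CellTiter-Glo, 30 min dark incubation, luminescence.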
# MCF10A rereplic – DNA re-replication induction in MCF 10a cells; MCF 10A DNA re-replication, Hoechst nuclear intensity, 48 h; Potency, µM (titrated, usually from 46.1 µM), without a hit: at the top dose activity, positive = re-replication, hits mostly activators; 350,000 compounds, 2.9% hits; AID 624296; also: potency is read from the fitted curve at half-maximal effect; % of control where 0% means no effect; nearly all actives have a fitted effect of over 50% in size
# IL-1B inflam inh – inflammasome signaling inhibition, IL-1 beta readout. activity change, % at 57.5 µM. THP-1 LPS/ATP IL-1B secretion, AlphaLISA, 16 h; active compounds read low. 360,000 compounds, 4.7% hits; in the data active = activity change below about -50%; inconclusive = mostly about -30% to -49%; also: % is scaled to controls: 0 for no effect and ±100 for the full control effect
#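 THP-1 cells pretreated 1 hr with compounds (up to 57.5 uM final), then stimulated with LPS (250 ng/mL final) plus ATP (1.25 mM final); secreted IL-1B measured by AlphaLISA after 16 hr, decreased signal indicating inhibition.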
# SW480 rerep – induces DNA re-replication in SW480 colon adenocarcinoma cells; SW480 DNA re-replication, Hoechst DNA content imaging, 48 h; Potency, µM (top dose mostly 46.1 µM), without a hit: at the highest dose re-replication activation, hits mostly activators; 340,000 compounds, 1.8% hits; also: potency is read from the fitted curve at half-maximal effect; % of control where 0% means no effect; nearly all actives have a fitted effect of over 55% in size
#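 Quantitative HTS format with DMSO vehicle controls; 48 hr drug incubation at 37 C, then 40 min Hoechst staining and scanning imager measurement at 405 nm excitation.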
# Starred values were filed as active, the others as inactive; u = inconclusive; x = not tested or not shown. Most compounds without a hit are left out; they make up all but 19% or so of the library. Unless noted, calls follow the shape of the dose curve; as a rule, active = well fitted curve in the direction sought with a large enough effect; inconclusive = small, poorly fitted or top-dose-only effect, or another doubt; inactive = no such curve, though single readings can be large; an effect the other way counts as inactive or inconclusive.
SMILES,TDP1 cell CPT,BCR signal inh,DT40 TDP1 no CPT,MCF10A rereplic,IL-1B inflam inh,SW480 rerep
CN(Cc1ccccc1)c1ncnc2c1nnn2C,-16%,u,-14%,x,x,x
COC(=O)c1scc(-c2ccc(C)cc2)c1S(=O)(=O)Nc1ccc(OC(F)(F)F)cc1,-7%,x,-9%,x,x,x
CN(CC(=O)Nc1ccc(OC(F)(F)F)cc1)C(=O)/C=C/c1cc2c(cc1[N+](=O)[O-])OCO2,-21%,u,-2%,8%,7,-7%
O=C(CN1CCN(c2ccccc2O)CC1)Nc1ccnn1C1CCCC1,21µM*,-2%,21µM*,5%,-7,-2%
CC(C)CN(CC(C)C)c1ccc(/C=C/c2nc3ccccc3s2)cc1,5µM*,x,3.5µM*,x,x,x
N#CCC(=O)N/N=C\c1cccc(OC/C=C/c2ccccc2)c1,-12%,u,-3%,2%,15,5%
COc1ccc(OC)c(NC(=O)Cc2csc(NC(=O)Nc3ccccc3OC)n2)c1,u,u,21µM*,u,9,1%
O=C(Nc1ccc(F)c(Cl)c1)C1CCCN(c2cnccn2)C1 (stereo not given),u,-1%,u,-16%,0,-13%
O=c1cc(CSc2nc(NCc3ccccc3)c3ccccc3n2)nc2ccc(Cl)cn12,16µM*,0%,12µM*,1%,11,-1%
CC(=O)Oc1ccc(C(=O)Nc2ccc3c(c2)OCCO3)cc1,15µM*,u,13µM*,u,u,1%
CCCn1c(C(C)Nc2nc(-c3ccc(Cl)c([N+](=O)[O-])c3)cs2)nc2cc(Cl)c(N3CCCCC3)cc21 (stereo not given),u,-12%,u,-25%,0,1%
CCOc1ccc(C(C)=O)cc1CN1C(=O)C(=O)N(CC)C1=O,3%,-3%,11%,5%,8,-24%
COc1ccccc1-c1nc(C#N)c(N2CCN(C(c3ccccc3)c3ccccc3)CC2)o1,16µM*,-2%,23µM*,-1%,1,-2%
C=CCn1c(SCC(=O)Nc2ccc3c(c2)OCCO3)nc2cc(C(=O)O)ccc2c1=O,0%,5%,6%,-4%,-17,-7%
O=C(CCCn1c(SCc2cc(=O)n3cc(Cl)ccc3n2)nc2ccccc2c1=O)NCC1CCCO1 (stereo not given),u,0%,u,0%,30,-19%
CCNC(=O)c1c(NC(=O)c2cc(-c3cc(C)ccc3O)n[nH]2)sc2c1CCCC2,u,0%,16µM*,u,9,u
Cc1ccc2cc(C#N)c(NCCNC(=S)NCCCN(C)C)nc2c1C,u,1%,26µM*,21µM*,u,u
S=C(NCCSCc1c(Cl)cccc1Cl)Nc1ccccc1,u,u,u,u,-29,2%
Cc1ccc(NC2=CC(=O)C(=O)c3ccccc32)c(C)c1,4.6µM*,-2%,18µM*,-5%,-8,9%
O=C1C=CC(=O)N1,3.3µM*,u,3.3µM*,66%,-12,5%
O=C(Nc1ccc(C(=O)N2CCCCC2)cc1)[C@H]1O[C@@H](n2ccc(=O)[nH]c2=O)[C@H](O)[C@@H]1O,22%,x,4%,x,-12,x
Cc1cc(C)c2[nH]c3nc(SCC(=O)O)nnc3c2c1,-12%,1%,2%,-1%,42,-4%
CCn1nc(C)c(CN2CCCC(CNS(=O)(=O)c3ccc(OC)cc3)C2)c1C (stereo not given),21µM*,8%,u,8%,22,7%
COc1ccc(NC(=S)N(CCCN2CCCC(C)C2)Cc2cccs2)cc1 (stereo not given),u,-3%,29µM*,28%,-23,0%
CC(C)C[C@H](NC(=O)[C@@H](Cc1c[nH]c2ccccc12)NC(=O)[C@H](Cc1ccc(O)cc1)NC(=O)[C@H](CO)NC(=O)[C@H](Cc1c[nH]c2ccccc12)NC(=O)[C@H](Cc1cnc[nH]1)NC(=O)[C@@H]1CCC(=O)N1)C(=O)N[C@@H](CCCN=C(N)N)C(=O)N1CCC[C@@H]1C(=O)NCC(N)=O,9%,x,-15%,x,x,x
SMILES,TDP1 cell CPT,BCR signal inh,DT40 TDP1 no CPT,MCF10A rereplic,IL-1B inflam inh,SW480 rerep
CC(C)Oc1ccc(/C(O)=C2/C(=O)C(=O)N(CCN3CCNCC3)C2c2cccc([N+](=O)[O-])c2)cc1 (stereo not given),3%,4%,-3%,-2%,8,0%
CC(C)C1C(c2ccccc2)NC(c2ccccc2)CC1(O)c1ccc(F)cc1 (stereo not given),u,u,15µM*,16µM*,0,u
COc1ccc(S(=O)(=O)NCCc2csc3nc(-c4ccc(OC)c(OC)c4)nn23)cc1C,u,-6%,16µM*,x,x,x
CC1CCCC(NC(=O)COC(=O)c2n[nH]c3ccccc23)C1C (stereo not given),u,-14%,u,u,7,12%
CCCCN(CC)CCNc1ncnc2onc(-c3ccc(Cl)cc3)c12,-21%,x,-19%,x,x,x
COc1ccc(CN2CCN(C(=O)C3CCN(C(=O)Nc4ccccc4)CC3)CC2)cc1OC,-10%,0%,u,-3%,-3,7%
N#Cc1ccc(OCCN2CCc3ccccc3C2)cc1,-20%,x,-22%,u,-9,u
COc1cc(/C=N/NC(=O)c2cccnc2)ccc1OCC(=O)Nc1ccccc1Cl,-18%,-15%,-25%,-2%,8,21%
CS(=O)(=O)N1CCC2(CCN(c3cccc(-c4ccccc4)c3)CC2)CC1,u,x,21µM*,x,x,x
CCSc1nnc(-c2cccc(S(=O)(=O)N(CC)CC)c2)n1Cc1ccccc1,11µM*,u,18µM*,u,-26,5%
CCOc1ccc(/C=C/c2nc(C#N)c(NC(C)c3ccccc3)o2)cc1 (stereo not given),13µM*,x,12µM*,x,x,x
COc1ccc(-c2csc(NC(CO)c3nc4ccccc4n3Cc3ccc(C)cc3)n2)cc1 (stereo not given),26µM*,x,u,u,-22,u
COC(=O)c1cc(NC(=O)CN(C)C2CCS(=O)(=O)C2)cc(C(=O)OC)c1 (stereo not given),-13%,-2%,-13%,7%,-19,-1%
COc1ccc(CCNc2nc(SCc3cccc(F)c3)nc3ccccc23)cc1OC,16µM*,1%,u,x,x,x
CNC(=O)COC(=O)/C=C/c1nc2ccccc2s1,2%,u,u,0.65µM*,-29,u
Cc1cc2c(NCc3ccccc3)ncnc2s1,u,u,6.5µM*,-2%,u,1%

# Screening data from PubChem BioAssay.
